High-throughput results: PubChem BioAssay, Center for Chemical Genomics, University of Michigan
This excerpt belongs to a sample that is enriched for hits.
Dicer inh = inhibitors of Dicer pre-microRNA processing, primary screen, biochemical, cat-ELCCA, chemiluminescence; cat-ELCCA pre-miR-21 Dicer processing; stronger effect = higher value; z-score at 25 µM; actives 6% (n = 47,000); in the data active = z-score above about 3, passing the limit was not always enough;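 also: plate controls were vehicle for no effect and no enzyme for full effect; higher signal means more uncleaved substrate so more Dicer inhibition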
Active calls of the source: *.

Screening Cc1ccc2c(c1)C(=O)C(O)(c1ccccc1)C(=O)N2 (centres undefined) returned Dicer inh -1.3.
`Cc1[nH]c2ccccc2c(=O)c1CN1CCN(C)CC1` gave Dicer inh 1.1.
CC(=O)OCCNc1cc(Cl)c2noc3c2c1C(=O)c1ccccc1-3 was read as Dicer inh 3.2*.
CCN(CC)S(=O)(=O)c1cc(C)cc(S(=O)(=O)c2ccc(Cl)cc2)c1C was read as Dicer inh 0.99.
`CCOC(=O)Nc1c(N)n(C)c(=O)n(C)c1=O` gave Dicer inh 0.58.
For N#C/C(=C\c1ccc(C(F)(F)F)cc1)c1cn(C(=O)C2CCC2)c2ccccc12 the results were Dicer inh 0.77.
`Cc1nc2sccn2c1-c1csc(Nc2ccc(Br)cc2)n1` gave Dicer inh 4.2*.
CCOC(=O)c1c(C)n(C)c2cc(-c3ccc(Cl)cc3)c(O)cc12 was read as Dicer inh 2.2.
For CC(C)(C)c1cc(C(=O)Oc2cncc(Cl)c2)cc(C(=O)Oc2cncc(Cl)c2)c1 the results were Dicer inh 36*.
CNc1nc2c(N)ncnc2n1[C@H]1O[C@@H](CO)[C@H](O)[C@@H]1O was read as Dicer inh -0.07.
Cn1c(=O)c2c(nc(N3CCOCC3)n2Cc2ccc(Cl)cc2)n(C)c1=O was read as Dicer inh -0.46.
Screening COCCOC(=O)C1=C(C)NC2=C(C(=O)CC(c3cccs3)C2)C1c1ccc(O)c(OC)c1 (centres undefined) returned Dicer inh 2.5.
`Cc1cccc(Cn2nc(C(C)(C)C)cc2-c2nnc(SCC(=O)Nc3ccccc3Cl)o2)c1` gave Dicer inh 2.3.
`O=c1oc(-c2c(F)cccc2F)nn1-c1cc(C(F)(F)F)ccn1` gave Dicer inh 0.45.
CSc1nc2ccccc2n1CCOc1ccccc1 was read as Dicer inh -1.9.
Screening CN(C)Cc1c(O)ccc2ccccc12 returned Dicer inh 5.3*.
O=C(NCc1ccc(-n2cccn2)cc1)c1cnn2c1NC(c1ccco1)CC2C(F)(F)F (centres undefined) was read as Dicer inh 1.8.
O=S(=O)(Nc1ccc(F)cc1)c1cc(Cl)c(Cl)cc1Cl was read as Dicer inh -0.49.
CCOC(=O)C1=C(C)NC2=C(C(=O)CCC2)C1c1ccc(OCC)cc1 (centres undefined) was read as Dicer inh -0.51.
For CCC(C)NC(=O)CN1C(=O)NC2NC(=O)NC21 (centres undefined) the results were Dicer inh 4.5*.
Screening CCN(CC)CCn1c(NCc2cccc(Br)c2)nc2ccccc21 returned Dicer inh 3.9*.
Screening COc1ccc(S(=O)(=O)NCCNC(=O)N2CCOCC2)cc1 returned Dicer inh -0.42.
Screening Cc1cc(C)c(S(=O)(=O)N(C(=O)c2cccnc2)c2ccc3oc(=O)sc3c2)cc1C returned Dicer inh 11*.
For Cc1c(NC(=O)O/N=C(/N)c2ccc(Cl)cc2Cl)sc2nc(-c3ccc(Cl)cc3)nn12 the results were Dicer inh -0.93.
Screening O=C(Nc1ccc(O)cc1)c1cc2nc3c(c(C(F)(F)F)n2n1)CCc1ccccc1-3 returned Dicer inh 3.2*.
CC(C)(C)c1ccc(OCc2nc(Nc3ccccc3Cl)cc(=O)[nH]2)cc1 was read as Dicer inh -0.26.
`Cc1ccc(C2C(C#N)=C3N=C(N)c4ccccc4N3C3=C2C(=O)CCC3)cc1` (centres undefined) gave Dicer inh 2.5.
`N#Cc1c(-c2ccncc2)[nH]c(=S)[nH]c1=O` gave Dicer inh 3.6*.
For O=C(COC(=O)c1cc2ccccc2cc1OC(=O)c1ccc(Cl)cc1)c1ccc(Cl)cc1 the results were Dicer inh 1.
`O=C1C2C(c3ccc(F)cc3)OC3(C(=O)c4ccccc4C3=O)C2C(=O)N1Cc1ccc(Cl)cc1` (centres undefined) gave Dicer inh -1.2.
Screening Cn1cccc1CNCC(O)C(F)(F)F (centres undefined) returned Dicer inh -0.06.
`Clc1ccc2c(c1)CN(Cc1ccccc1)CO2` gave Dicer inh 3.3*.
Screening CCOC(=O)C1CC(=O)C(C(=O)OCC)CC1=O (centres undefined) returned Dicer inh -0.45.
Cc1ccc(NC(=S)Nc2ccc(C)c(C)c2)cc1C was read as Dicer inh -0.26.
`FC(F)(F)c1c2c(nc3cc(-c4ccc(Cl)cc4)nn13)-c1ccccc1C2` gave Dicer inh -1.3.
Screening Cc1cnc(NC(=O)c2ccc(Cl)cc2)c(Br)c1 returned Dicer inh -3.4.
Screening CCOC(=O)C1=C(C)NC2=C(C(=O)CC(C)(C)C2)C1c1ccc(SC)cc1 (centres undefined) returned Dicer inh 1.1.
For O=C(O)/C=C/NNC(=O)c1ccc([N+](=O)[O-])cc1 the results were Dicer inh -0.14.
For O=C(C1c2ccccc2Oc2ccccc21)N1CCCC1 the results were Dicer inh 4*.
For O=C1CC(c2ccccc2)CC2=C1C(c1ccc(F)c(F)c1)Nc1ccccc1N2 (centres undefined) the results were Dicer inh 4.6*.
COc1ccc(/C(C)=N/OC(=O)c2cc(OC)c(OC)c(OC)c2)cc1CSc1ccccn1 was read as Dicer inh -0.4.
Screening O=C1Nc2ccc(Cl)cc2C(c2ccccc2)=Nc2ccccc21 returned Dicer inh -1.2.
Screening N/C(=N\C(=S)Nc1cc(Cl)ccc1Cl)c1ccccc1 returned Dicer inh 0.67.
For O=C(c1ccc(F)cc1)c1oc2ccccc2c1NC(=O)C1COc2ccccc2O1 (centres undefined) the results were Dicer inh -0.34.
`Cc1oc(S(=O)(=O)N2CCCCC2)cc1C(=O)Nc1ccc(F)cc1` gave Dicer inh -0.5.
Screening COc1ccc(C2C(C(=O)OCc3ccccc3)=C(C)Nc3nnnn32)cc1OC (centres undefined) returned Dicer inh -0.86.
For S=c1[nH]nc(-c2ccc(Cl)cc2)n1/N=C/c1cccnc1 the results were Dicer inh -2.
`CSc1ccc(C=C2C(=O)OC(C)(C)OC2=O)s1` gave Dicer inh 0.88.
For COC(=O)CSc1nc2ccc(Cl)cc2s1 the results were Dicer inh 0.92.
For Cn1nnnc1SCCNCc1ccc(-c2ccccc2)cc1 the results were Dicer inh -0.99.
For CCOc1cc(C2Nc3ccccc3NC3=C2C(=O)CC(c2ccccc2)C3)cc(Cl)c1O (centres undefined) the results were Dicer inh 1.1.
For O=C(COc1ccc(Cl)cc1)NC1CCS(=O)(=O)C1 (centres undefined) the results were Dicer inh -0.74.
For COc1ccc2nc(C)cc(Nc3ccc(Cl)cc3)c2c1 the results were Dicer inh 3.1*.
Screening Cc1cc(OCOc2ccc(Cl)c(C)c2)ccc1Cl returned Dicer inh -1.3.
`O=c1oc(-c2cccs2)nc2c(Br)cc(Br)cc12` gave Dicer inh -0.36.
`Cc1nc2nc(C)c(Cc3ccccc3)c(=O)n2[nH]1` gave Dicer inh 0.54.
Screening C(=N\Nc1nc2ccccc2s1)/c1cccs1 returned Dicer inh -0.23.
Screening O=C(O)CCCCCCCC(=O)O returned Dicer inh 0.04.
CCC(C)C(=O)Nc1ncc2c(n1)CC(c1ccc(C(C)C)cc1)CC2=O (centres undefined) was read as Dicer inh 0.71.
